# Compounds without any hit were thinned out: in the full panel of roughly 83,000, 20% have a hit.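 Each cell line was grown in a 96-well plate and treated with one concentration of compound for 48 hours. Values below 10 were considered active.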 Values without a mark were called inactive. Calls of active or inactive are those of the source.
# Key:
# Test in all cases: NCI-60 one-dose screen, 48 h (100 = growth as untreated, 0 = no growth, -100 = all killed)
# Conditions in all cases: 10 µM unless noted
# HCT-15 colon = system: HCT-15 colon
# HT29 colon = system: HT29 colon
# SNB-75 CNS = system: SNB-75 CNS
# SNB-19 CNS = system: SNB-19 CNS
# U251 CNS = system: U251 CNS
# PC-3 prostate = system: PC-3 prostate
# SK-MEL-5 melanoma = system: SK-MEL-5 melanoma
# UACC-62 melanoma = system: UACC-62 melanoma
# SK-MEL-28 melanoma = system: SK-MEL-28 melanoma
# SK-MEL-2 melanoma = system: SK-MEL-2 melanoma
# EKVX NSCLC = system: EKVX NSCLC
# SN12C renal = system: SN12C renal
# UO-31 renal = system: UO-31 renal
# TK-10 renal = system: TK-10 renal
# ACHN renal = system: ACHN renal
# CAKI-1 renal = system: CAKI-1 renal
# A498 renal = system: A498 renal
# CCRF-CEM leukemia = system: CCRF-CEM leukemia
# MOLT-4 leukemia = system: MOLT-4 leukemia
SMILES,growth (HCT-15 colon),growth (HT29 colon),growth (SNB-75 CNS),growth (SNB-19 CNS),growth (U251 CNS),growth (PC-3 prostate),growth (SK-MEL-5 melanoma),growth (UACC-62 melanoma),growth (SK-MEL-28 melanoma),growth (SK-MEL-2 melanoma),growth (EKVX NSCLC),growth (SN12C renal),growth (UO-31 renal),growth (TK-10 renal),growth (ACHN renal),growth (CAKI-1 renal),growth (A498 renal),growth (CCRF-CEM leukemia),growth (MOLT-4 leukemia)
COc1ccc(C(=O)/C=C/c2ccc(OCc3ccccc3)c(OC)c2)cc1OC,9.77% (active),15.1%,-15.9% (active),14.4%,10.1%,37%,34.9%,29%,70.4%,72.7%,80.4%,1.82% (active),31.4%,62.7%,38.3%,38.8%,102%,9.36% (active),9.48% (active)
O=C(/C=C/c1ccc(-c2ccccc2)cc1)c1nc2ccccc2n1Cc1ccc(F)cc1,22.8%,9.19% (active),49.2%,44.6%,32.5%,47.6%,47.9%,38.2%,28.4%,56.6%,34.4%,53.9%,47.6%,55.8%,41.3%,49.5%,110%,11.9%,-12.8% (active)
O=C(O)c1cccc(-c2ccc(/C=N/NC(=O)c3[nH]c4ccc(Br)cc4c3-c3ccccc3)o2)c1,70.4%,107%,57.8%,30.7%,34.7%,86.4%,84.2%,35.5%,53.2%,61.4%,86.3%,81.5%,81%,117%,89.9%,96.4%,95.3%,9.68% (active),63.6%
N#Cc1c(-c2ccccc2Cl)cc(-c2ccc3ccccc3c2)[nH]c1=O,63.2%,108%,-37.1% (active),17%,-2.47% (active),60.6%,79.4%,52.7%,67.9%,95.4%,41.1%,0.758% (active),0.793% (active),-0.132% (active),9.07% (active),25.1%,-29.6% (active),56.8%,56.1%
CC1=C(C(=O)OC(C)C)C(c2cccc(O)c2)NC(=S)N1 (centres undefined),106%,102%,105%,96.8%,103%,107%,98.8%,91.3%,103%,111%,99.6%,102%,92%,104%,98.1%,89.9%,125%,98.6%,96.1%
C=C1CCC2C3(C)COC(c4cccc(F)c4)OC3CCC2(C)C1C/C=C1/C(=O)OCC1O (centres undefined),-23.6% (active),-1.9% (active),54.1%,30.1%,-90% (active),-17.5% (active),-19.3% (active),2.91% (active),-26.2% (active),-50.6% (active),23.1%,4.14% (active),-63.2% (active),-6.05% (active),-89.6% (active),11%,118%,16%,7.01% (active)
COc1cc2c(c(OC)c1OC)C(=O)CC(c1cccc(NC(=O)c3cc(NC(=O)[C@H](CO)NC(=O)OC(C)(C)C)ccc3Cl)c1)O2 (some centres undefined),35.4%,15.7%,54.8%,45%,25.4%,28.1%,14.3%,40.2%,21%,11.7%,62.2%,27.1%,48.8%,78.9%,46.1%,31.2%,91.5%,21.8%,12.5%
CSc1ccc(NC(=O)c2ccc3nnn(/C(C#N)=C/c4ccccn4)c3c2)cc1,-66.3% (active),-89.2% (active),63.2%,-73.1% (active),-81.6% (active),-20.1% (active),-99.7% (active),-65.9% (active),-72.6% (active),-96.3% (active),-99.6% (active),-99.9% (active),-100% (active),-98.5% (active),-100% (active),-93.5% (active),45.1%,6.95% (active),6.04% (active)
O=C(N/N=C/c1ccc(-c2ccc(O)cc2)s1)c1[nH]c2ccc(Br)cc2c1-c1ccccc1,6.81% (active),-71.4% (active),-12.7% (active),20.2%,25.7%,7.47% (active),5.31% (active),-13.1% (active),1.23% (active),-4.17% (active),12.3%,4.89% (active),15.2%,22.2%,-2.55% (active),37.2%,-8.65% (active),-8.51% (active),-13.3% (active)
COc1cc(CNC(=O)/C=C/c2ccc3c(c2)OCO3)ccc1OCc1cn(-c2ccc([N+](=O)[O-])cc2)nn1,97.3%,121%,106%,86.5%,96.2%,103%,89.3%,78.9%,99.9%,118%,71.5%,82.6%,78.2%,106%,90.5%,64.3%,113%,99.5%,72.4%
c1ccc(-c2csc(Nc3cccc(Nc4nc(-c5ccccc5)cs4)c3)n2)cc1,30.5%,39.4%,48.6%,58%,51.2%,32.1%,21%,50.3%,60.9%,64.9%,37.7%,43.4%,32.3%,68.6%,36.2%,34.9%,85.5%,38.6%,13.7%
Cc1c(C(=O)NNC(=O)c2ccc(Cl)cc2)nnn1-c1ccc(Cl)cc1,93.5%,92.3%,83.6%,95.1%,99.8%,95.4%,99.5%,86.1%,94%,106%,91.5%,94.7%,74.1%,96.1%,103%,87.2%,105%,88.4%,85.4%
COc1cc2oc(-c3cccc(C(=O)Nc4cccc([N+](=O)[O-])c4)c3)cc(=O)c2c(OC)c1OC,58.1%,59.9%,-6.58% (active),-4.16% (active),23.8%,33.3%,43.4%,18.4%,25.3%,-0.125% (active),41.6%,25.8%,0.82% (active),37.2%,16.2%,8.83% (active),3.68% (active),84.1%,64.6%
N#Cc1c(-c2cccc(Cl)c2Cl)cc(-c2c[nH]c3ccccc23)[nH]c1=O,49.7%,110%,79.6%,77.2%,68.9%,26.5%,51.6%,47.7%,83.5%,87.7%,53%,53.6%,43.1%,108%,59%,53%,128%,33.1%,41%
O=c1c2ccccc2nc(-c2ccccc2)n1/N=C/c1ccc2ccccc2c1,13.1%,19.9%,65.8%,56.8%,31.2%,53.4%,38.5%,35.8%,61.7%,116%,80.3%,52.5%,58.5%,72.9%,42.5%,48.5%,94.6%,51.9%,19.5%
O=C(N=Nc1c(O)[nH]c2ccc(Cl)cc12)c1ccc2nc(-c3ccccc3)[nH]c2c1,95.4%,57.4%,91.7%,-52.5% (active),-71.3% (active),51.1%,94.3%,21.7%,44.3%,43.4%,92.4%,42%,78.8%,143%,68.4%,89.3%,137%,41.7%,27.3%
